Compounds with a hit are over-represented: about 2.3% of the library has one in this group of screens.
M1 antag – human CHRM1 antagonism; 360,000 compounds, 1.3% hits; P11229; inhibition, % at 3 µM; CHO-K1 hM1, Fluo-8 calcium fluorescence, ACh EC80 antagonist;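 active = percent inhibition above its own plate's cutoff, namely the mean of that plate's compound wells plus 3 SD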;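 note: peak over basal fluorescence ratio during 140 s after agonist addition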
Target sequence (P11229 whole entry, looked up): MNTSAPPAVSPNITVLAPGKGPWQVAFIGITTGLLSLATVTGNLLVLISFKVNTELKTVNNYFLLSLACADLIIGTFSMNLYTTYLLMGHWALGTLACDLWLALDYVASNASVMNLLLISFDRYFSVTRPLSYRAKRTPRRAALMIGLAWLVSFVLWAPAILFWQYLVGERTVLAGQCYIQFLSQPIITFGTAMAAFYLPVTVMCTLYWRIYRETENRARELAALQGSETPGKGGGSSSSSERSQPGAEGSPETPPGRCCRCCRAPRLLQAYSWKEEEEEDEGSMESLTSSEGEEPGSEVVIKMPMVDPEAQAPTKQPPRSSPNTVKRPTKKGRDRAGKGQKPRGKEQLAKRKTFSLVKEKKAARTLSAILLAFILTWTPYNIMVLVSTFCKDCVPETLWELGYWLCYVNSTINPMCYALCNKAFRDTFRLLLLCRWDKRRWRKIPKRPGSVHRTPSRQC
CHO-K1 Ca antag – M1 antagonist counterscreen hit in parental CHO-K1 cells; ATP-induced calcium, Fluo-8 fluorescence; inhibition, % at 3 µM; 360,000 compounds, 0.6% hits; AID 602250;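 active = inhibition above a per-plate cutoff, the plate's mean sample inhibition plus 3 SD, cut at about 24% in these data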
CHRM1 agonist – human M1 muscarinic receptor agonism | CHO-K1 hM1, Fluo-8 calcium fluorescence, agonist mode; 0% DMSO, 100% acetylcholine EC100 | activation, % at 3 µM | 360,000 compounds, 0.33% hits;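 active = activation above the run's mean compound activation plus 3 SD, cut at about 16% in these data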;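 note: peak over basal fluorescence ratio within a 140 s kinetic read after compound addition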
M1 ag parental – M1 agonist counterscreen hit in parental CHO-K1 cells. Fluo-8 calcium fluorescence; scaled to maximal ATP response, vehicle zero. activation, % at 3 µM. 360,000 compounds, 0.48% hits; in the data active = activation above about 15%;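 note: untransfected CHO-K1 host cells lacking M1 receptor as counterscreen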
CHO-K1 Ca PAM – nonselective activator or artifact in parental CHO-K1 calcium assay; ATP EC20, Fluo-8 calcium fluorescence; 0% at ATP EC20, 100% at ATP max; activation, % at 3 µM; 360,000 compounds, 0.02% hits; AID 602247;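 active = activation above the run cutoff, the mean activation of all test compounds plus 3 SD, cut at about 40% in these data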;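 note: peak over basal fluorescence ratio in a 140 s read after ATP addition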
CHRM1 PAM – positive allosteric modulators of human M1 muscarinic receptor; AID 588819; CHO-K1 hM1, Fluo-8 calcium fluorescence, ACh EC20; 0% = ACh EC20, 100% = maximal ACh; 360,000 compounds, 0.088% hits; activation, % at 3 µM; in the data active = activation above about 19%, passing the limit was not always enough
Each line names hits and unclear results; the compound was inactive in the other large screens.

CCn1c(C)cc2c(c1=O)C(c1ccc3c(c1)OCO3)C(C#N)=C(N)O2 (centres undefined)	M1 antag 65.7
OCCC1CN(Cc2cc3c(cc2Cl)OCO3)CCN1Cc1ccccc1 (centres undefined)	none
COc1ccc(NS(=O)(=O)c2ccc(OCC(=O)N3CCOCC3)cc2)cc1	none
COc1ccccc1CN1C2CCCC1CC(NC(=O)/C=C/c1ccccc1)C2 (centres undefined)	M1 antag 62
CCc1nc2ccc(C(=O)NCCCn3ccnc3)cn2c1N(CC)C(=O)NCCc1ccccc1	none
Cn1c(=O)[nH]c(=O)c2c1nc(N1CCOCC1)n2CCCSc1ncccn1	M1 ag parental 16
CC(C)C[C@H]1CN([C@@H](Cc2ccccc2)CN2CCC[C@@H]2CN2C(=O)C(=O)NC[C@@H]2Cc2ccc(O)cc2)C(=O)C(=O)N1CC1CCCCC1	CHO-K1 Ca antag 30.2
Clc1ccc(Cc2ccccn2)cc1	none
COc1cccc(CC(=O)N2CCC(n3nccc3NC(=O)C3CCOC3)CC2)c1 (centres undefined)	none
COc1ccc(/C=C/C(=O)c2cc(F)ccc2OC(=O)c2ccccc2)cc1OC	CHO-K1 Ca antag 24.2
CN(C)CC/C=C1/c2ccccc2COc2ccc(CC(=O)O)cc21	none
CCN(CC)CCCOC(=O)C1(c2ccccc2)CCCC1	M1 antag 99
CCOc1cc(/C=C2\SC(=S)N(C(C(=O)O)c3ccccc3)C2=O)ccc1O (centres undefined)	CHRM1 agonist 19.1, M1 ag parental 28.8
C=CC[C@@H](CC(=O)N(CCO)Cc1ccccc1)C(=O)NC[C@@H](OC(=O)[C@@H](CC=C)Cc1ccc(F)cc1)c1ccccc1	none
Cc1cnc2ncc3sccc3c2c1	none
CC(C)(O)C#Cc1ccc(CN2CCN(C3CCCCC3)C(CCO)C2)cc1 (centres undefined)	M1 antag 25.2
CCCN(CCC)c1ncnc2nc[nH]c12	CHO-K1 Ca antag 29
CC(O)c1cccc(-c2ccc(CN3C[C@]4(CO)O[C@@H](CO)C[C@@H]4S3(=O)=O)cc2)c1 (some centres undefined)	none
COc1ccc(S(=O)(=O)N2CCCC2CNC(=O)C(=O)NC2CCCC2)cc1 (centres undefined)	none
COc1ccc(C(CNC(=O)c2ccc(NS(=O)(=O)c3ccc(F)c(C)c3)cc2)N2CCCC2)cc1 (centres undefined)	M1 antag 73
COc1ccc(Cc2c(C(C)(C)C)nc3c(C)cc(Br)cn23)c(C)c1	CHO-K1 Ca antag 25
COc1ccc(CCNC(=O)c2ccc(S(=O)(=O)N3CCCCC3)cc2)cc1	none
Cc1ccccc1C1(CCN2CCCCC2)CCOC(C)(C)C1 (centres undefined)	M1 antag 52
Cc1ccc(O)c(C(=O)c2cc(C#N)c(=O)n(-c3nccs3)c2)c1	CHRM1 agonist 21.8, M1 ag parental 40.3
Nc1nnc(SCc2ccc(Cl)cc2)s1	M1 antag 28.0
CCN1CCN(c2ccc(N3CCN(S(=O)(=O)c4cc([N+](=O)[O-])ccc4C)CC3)nn2)CC1	M1 antag 40
CC(C)N1C(=O)S/C(=C/c2ccc(Sc3nc4ccccc4[nH]3)o2)C1=O	none
CC(C1=C(CCN(C)C)Cc2ccccc21)c1ccccn1 (centres undefined)	M1 antag 77
COc1ccc(-c2n[nH]c(C)c2-c2ccc(Cl)cc2)c(O)c1	none
O=[N+]([O-])c1ccc(N2CCN(S(=O)(=O)c3ccccc3)CC2)cc1	none
NS(=O)(=O)c1ccc(N2C(=O)CCCC2=O)cc1	none
CC1(c2ccccc2)NC(=O)N(CC(=O)NCC2CCCO2)C1=O (centres undefined)	none
OC(CNCCc1ccc(C(F)(F)F)cc1)COc1cccc2ccccc12 (centres undefined)	none
Cc1ccc(OCCN2CCC2(C)C(=O)Nc2ccc3c(c2)OCCO3)cc1 (centres undefined)	none
CCCCOc1ccc(Br)cc1CSC(=N)N	M1 antag 26, CHO-K1 Ca antag 34
O=C(NC1CCCC1)c1noc2c1CCCCC2	M1 antag 37
O=C1CCCN2N=C(SCC(=O)Nc3ccc(Cl)cc3)SC2=N1	none
Cc1cccc(NC(c2ccc(O)cc2)c2ccc3ccc(C)nc3c2O)n1 (centres undefined)	CHO-K1 Ca antag 25
Cc1ccc(NC(=S)NC(=O)c2ccc(Br)o2)c(C)c1	M1 ag parental 19
CC(C)(C)Cc1c(-c2ccc(Br)cc2)nc2ccc(Cl)cn12	M1 antag 26
CC1(C(=O)NCc2cccc3ccccc23)CCN1Cc1ccc2ccccc2c1 (centres undefined)	none
COc1ccc(NC(=O)C2Cc3c(-c4cccc(C(N)=O)c4)ccnc3O2)cc1 (centres undefined)	none
CCOc1ccc(N2CC(C(=O)Nc3nnc(CC)s3)CC2=O)cc1 (centres undefined)	CHRM1 PAM 28
Cc1ccc(S(=O)(=O)Nc2ccc3c(c2)nc(CCN2CCN(c4ccccn4)CC2)n3C)cc1	M1 antag 79
CC(C)[C@@H]1CC[C@@H](C)C[C@H]1OC(=O)C[n+]1cc(-c2ccc(Cl)cc2)n2c1CCCCC2	M1 antag 94
COc1ccc(NS(=O)(=O)c2ccc3c(c2)N(C(C)=O)CCS3)cc1	M1 ag parental 17
CC(C)c1ccc(NC(=S)NNC(=O)c2cccs2)cc1	none
c1ccc2c(c1)oc1c(-c3cccc4nccn34)cccc12	none
CC(C)(C)OC(=O)N1CCC(c2cc(=O)n3[nH]cc(C(=O)NC4CCCC4)c3n2)CC1	CHRM1 PAM 25.6
COC(=O)c1ccc(CN2CCCCC2)cc1	CHRM1 agonist 27
CCN(CC)C(=O)C1CCCN(c2ncnc3c2cnn3-c2cccc(C)c2)C1 (centres undefined)	none
Cc1cc(=O)[nH]c(SCc2cccc(Br)c2)n1	none
COc1ccc(/C=C2\SC(=S)N(CC3CCCO3)C2=O)cc1 (centres undefined)	none
CN(CC(=O)Nc1ccccc1C(=O)NC1CC1)Cc1ccc(N(C)C)cc1	none
COc1cccc(CN2CCN(C(=O)c3cccc(OC)c3)CC2)c1	none
CC1(C)CC(=O)c2c(oc3ccc(NS(=O)(=O)c4ccc(C(=O)O)cc4)cc23)C1	CHO-K1 Ca antag 24.5

Assay outcomes (PubChem)
